# Measured values reported in PubChem BioAssay AID1345083 (National Center for Advancing Translational Sciences (NCATS), 2018).
# Hit rate of the full screen: of about 94,000 compounds, about 6,200 (6.6%) were called active. About 31% were inconclusive and are not listed. The list comes from a sample in which actives are over-represented; it also holds similar structures and randomly drawn compounds. Unmarked numbers belong to inactive results. Calls come from the whole dose curve; as a rule, active = well fitted inhibition curve with a large enough effect; inconclusive = small, poorly fitted or top-dose-only effect; inactive = flat fitted curve, though single readings scatter.
# Assay: Cytotoxic Profiling in HEK 293 Cell Line of Diverse Libraries Using Quantitative High-Throughput Screening; note: nearly all actives have a fitted effect of over 60% in size
# Conditions: HEK 293 viability, ATP luminescence (CellTiter-Glo), 48-72 h; series mostly up to 115 µM; activity change, negative = cytotoxicity: at the top concentration
# Summary of the method: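 HEK 293 cells at 250 cells/well were exposed to compounds by pintool transfer for 48 or 72 hr at 37 degree Celsius, 5% CO2. Viability was read as ATP-coupled luminescence with CellTiter-Glo after 10 min at room temperature.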
# % is set by controls: 0 for no effect and ±100 for the full control effect; potency is the fitted concentration of half-maximal effect.
SMILES,"activity change, negative = cytotoxicity",Potency,outcome
CCC(C)N1CCN(C(=O)CCc2ccc3c(c2)CN(C(=O)NC(C)C)CCO3)CC1 (configuration not stated),-4.09%,,
COc1cccc(CN2CCN(c3ncccc3Cl)CC2CCO)c1 (configuration not stated),-18.9%,,
O=C1NCCCCCCN(Cc2ccncc2)[C@@H]2CN(C(=O)NCCc3ccccc3)CC[C@@H]12,-3%,,
CCOc1ccc2c(n1)CCN(C(=O)C(C)C)C2,-20.1%,,
Cc1nonc1OCCNC1CCC2(CCNCC2)CC1,-20.4%,,
Cc1ccccc1CN1CCC(N2CCCC(C(=O)NC3CC3)C2)CC1 (configuration not stated),-0.659%,,
O=c1[nH]c(C2CCN(Cc3ccc(F)cc3)CC2)nn1Cc1ccccc1,-21.8%,,
CCOCCOC1CCN(C(=O)Nc2cccc(F)c2)CC1,-1.97%,,
CC(C)(C)CC(=O)Nc1ccc2c(N3CCOCC3)ncnc2c1,-29.9%,,
COc1cc(C)c(CN2CCN3C(=O)CNC(=O)C3C2)cc1C(C)C (configuration not stated),-23.9%,,
COc1ccc(C2(C(=O)NCc3cccc(C(F)(F)F)c3)CCOCC2)cc1,-18.9%,,
Cc1ccc(-c2ccc3nnc(CNC(=O)c4cccnc4)n3n2)cc1C,-0.42%,,
CCOCCOC1CCN(C(=O)NCc2ccc(C)cc2)CC1,-9.46%,,
Cn1ncc2c(C(=O)NCc3ccc(F)cc3)cc(-c3cccc(C(F)(F)F)c3)nc21,-13.2%,,
Cc1cc(C)n(-c2ccc(NC(=O)CC[C@H]3NC(=O)c4ccccc4NC3=O)cc2)n1,0.189%,,
NS(=O)(=O)c1ccc(F)c(C(=O)N[C@@H]2c3ccccc3C[C@@H]2O)c1,-0.467%,,
COc1ccc(CNC(=O)N2CC3CN(C)CC(C2)O3)cc1,-1.63%,,
Cc1ccc(C)c(NC(=O)Cn2nc3n(c2=O)CCCCC3)c1,1.83%,,
CN(C)C[C@@H]1CN(C)C[C@H]1NC(=O)c1ccnnc1,-2.4%,,
CC(=O)NCC(=O)N1Cc2ccccc2CC2(CCCN2Cc2cccnc2)C1 (configuration not stated),-9.93%,,
Cc1cc(S(=O)(=O)N2CCC(n3cnnc3C(C)C)CC2)ccc1F,-7.71%,,
CCOc1ccccc1CN1CCC2(CCN(Cc3cncs3)CC2)Oc2ccccc21,,44.7 µM (active),
COc1ccc(CN2CCC3(CC2)Cc2ccccc2CNC3=O)cn1,-2.09%,,
COC(=O)[C@H]1CCCN1C(=O)[C@@H]1C[C@@H](NS(=O)(=O)c2cccs2)CCN1C(=O)COCC(=O)O,2.93%,,
O=C1NCc2ccccc2CC12CCN(Cc1ccc(O)cc1)CC2,2.63%,,

SMILES,"activity change, negative = cytotoxicity",Potency,outcome
NS(=O)(=O)c1ccc(F)c(C(=O)NCc2noc(-c3ccco3)n2)c1,-23.5%,,
O=C(NCc1ccccn1)c1ccc2nccn2c1,-8.78% [at 172 µM],,
O=C(Nc1ccc(F)cc1)c1ccc2nc(-c3cccnc3)oc2c1,-10.8% [at 172 µM],,
CNC(=O)c1cc(C2CC2)nc2onc(C3CCCN(C(=O)C4CC4)C3)c12 (configuration not stated),-20.2%,,
CNC(=O)[C@@H]1CN(Cc2ccncc2)C[C@H]1COC,-14.9%,,
C#CCNC(=O)CC[C@H]1CNC(=O)[C@@H]2[C@@H](CCN2Cc2ccc(N(C)C)cc2)N1C,-24.8% [at 172 µM],,
CCOCC(=O)Nc1nn(-c2cccc(F)c2)c2cccc(N3CCOC3=O)c12,-23.7%,,
Cc1noc(C)c1[S+](=O)([O-])N1CCC(C(=O)N2CCC(c3nc4ncccc4[nH]3)CC2)CC1,,,inactive
COc1cccc(C(=O)N2C(C(=O)NC3CC3)COC23CCN(C(=O)c2ccc(F)cc2)CC3)c1 (configuration not stated),-9.44%,,
CC(C)(CC(=O)O)CC(=O)N[C@H]1CO[C@H]2[C@@H]1OC[C@@H]2n1nnnc1-c1ccccc1,-5.18% [at 172 µM],,
CCOc1ccccc1CN1CCCOCCNC(=O)CC1,4.71%,,
COCCCNC(=O)N1CCC(Cc2noc(-c3ccncc3)n2)C1 (configuration not stated),,,inactive
O=C(NC1CCNC1)C1CCN(c2nc(-c3ccccc3)nc3c2CCC3)CC1 (configuration not stated),,35.5 µM (active),
CN(C)C[C@@H]1CN(c2ncccn2)C[C@H]1NC(=O)c1cc(Cl)ccc1F,2.99%,,
O=C(NCCC1CCN(C(=O)Nc2cc(F)ccc2F)CC1)c1cc(F)ccc1F,,,inactive
O=C(NC1CCCCC1)C1CN(C(=O)c2ccccc2F)CC12CCOCC2 (configuration not stated),0.348%,,
COc1ccc(C(=O)Nc2cc(-c3ccccn3)nn2-c2ccccc2)cc1,-27.8%,,
Cc1nnc([C@H]2CCN(Cc3ccc(F)cc3)C2)o1,2.67% [at 230 µM],,
COc1ccccc1-c1ccc(C(=O)O)cc1,-1.49% [at 172 µM],,
COc1ccccc1-c1nnc2ccc(C(=O)NC3CC3)cn12,-6.24% [at 172 µM],,
O=C(CCn1cccn1)N[C@@H]1CN(Cc2ccccc2)C[C@H]1CO,,,inactive
O=C(Cc1cccnc1)N1CCc2onc(-c3ccc(F)c(F)c3)c2C1,,,inactive
CN(C)c1ccc(C(=O)N2CCN3C(=O)N(Cc4ccccc4)C(=O)[C@H]3C2)cc1,-26.6% [at 172 µM],,
COc1ccc(CCC(=O)N2CCCC(c3nc(-c4cccnc4)no3)CCNC(=O)CC2)cc1 (configuration not stated),-15.1%,,
Cn1nccc1CN1CCC(N2Cc3ccccc3C2=O)CC1,2.3%,,

SMILES,"activity change, negative = cytotoxicity",Potency,outcome
CC(=O)N1CCOc2ccc(CCC(=O)NCc3nc4ccccc4n3C)cc2C1,-7.53%,,
COC[C@@H]1CN(C(=O)Cn2cc(C)cn2)C[C@H]1c1ccccn1,-6.73%,,
CCOc1ccc(NC(=O)c2ccc3c(c2)N(C)C2CCCN2C3=O)cc1 (configuration not stated),,,inactive
CCn1c(C2CCCNC2)nn(Cc2ccc(C(=O)NC)o2)c1=O (configuration not stated),,,inactive
CCc1cc(=O)n(CC(=O)Nc2cccc(C(C)=O)c2)c(-c2ccccc2)n1,,25.1 µM (active),
O=S(=O)(c1ccccc1)N1CCC(CCOc2ccccc2)C1 (configuration not stated),,79.4 µM (active),
COCCN1C(=O)Cc2ccccc2C1C(=O)NCC1CCCCC1 (configuration not stated),10%,,
CN1C[C@@H](NC(=O)c2ccc(C(C)(C)C)cc2)C[C@H]1c1nc(-c2ccc3ccccc3c2)no1,,22.4 µM (active),
O=C(NCc1ccc(F)c(F)c1)C1CCCN(Cc2cccc(-c3cccs3)c2)C1 (configuration not stated),,5.62 µM (active),
O=C(Nc1ccccc1)N1CCc2nc(-c3ccccc3)nc(-c3ccc(Cl)cc3)c2C1,-24.8%,,
COC1C(=O)N(c2cccc(F)c2)C12CCN(C(=O)C1(c3ccccc3)CC1)CC2 (configuration not stated),,44.7 µM (active),
O=C(N1CCN(c2cc(-c3ccc(Cl)cc3)[nH]n2)CC1)C1(c2ccccc2)CC1,,44.7 µM (active),
CCCn1cnc2c1CN(S(=O)(=O)c1ccc(C#N)cc1)[C@H](C(=O)OC)C2,3.28% [at 172 µM],,
COc1ccccc1C(=O)NCC1COc2ncncc2C(=O)N1Cc1ccccc1 (configuration not stated),-0.379% [at 172 µM],,
COCC(=O)NC1CCC12CCN(C(=O)CCCc1ccccc1)CC2 (configuration not stated),1.14%,,
COc1ccccc1C(=O)N1CCC(n2cnnc2C2CC2)CC1,-2.05%,,
COc1cc(OC)cc(C(=O)N2CCCC(n3cc(-c4nc(C(C)C)no4)nn3)C2)c1 (configuration not stated),-23.9%,,
CN1C(=O)CC[C@]2(C(=O)NCc3ccc4c(c3)OCO4)CCCC[C@@H]12,4.76%,,
CN(Cc1ccc(OC(F)(F)F)cc1)C(=O)C1(C)CCOCC1,-28%,,
COc1ccc(-c2ccnc(-c3nnc(C)n3C3CCN(C)CC3)c2)cc1OC,,,inactive [at 172 µM]
COC(=O)c1nc(NC(=O)Cn2nc3c(cc2=O)CCCCC3)sc1C,-20.3%,,
Cc1ccccc1C(=O)N1C(C(=O)NCC2CCCO2)COC12CCN(C(=O)c1cccs1)CC2 (configuration not stated),-23.6%,,
COc1ccc(OC)c(S(=O)(=O)N2CCC(CC(=O)NCc3ccccc3)C2)c1 (configuration not stated),-14.4%,,
COc1ccc2c(c1)OCC(C(=O)N1CCCN(c3ncccn3)CC1)C2 (configuration not stated),,,inactive
COCCNC(=O)c1ccc2nnc(-c3cccc(C(F)(F)F)c3)n2c1,0.3%,,

SMILES,"activity change, negative = cytotoxicity",Potency,outcome
CN(C)CC(O)COc1ccc(CN(C)C2CCSCC2)cc1 (configuration not stated),2.5%,,
COc1ccc(OCC2CN(Cc3cccc(F)c3)[S+](=O)([O-])c3cccnc3O2)cc1 (configuration not stated),,28.2 µM (active),
Cc1nccn1CC(=O)NCC1CCN(c2cc(-c3ccccc3)[nH]n2)CC1,0.823%,,
COCCOCc1nc(C2CCN(C(=O)c3ccncc3)CC2)no1,-0.248%,,
CC(=O)N1CCC(N2CCC[C@H]2c2nc(-c3ccc(-c4cncnc4)nc3)no2)CC1,-10.2% [at 172 µM],,
CCOc1ccc(CC(=O)N2C[C@@H](N)C[C@H]2C(=O)NC(C)C)cc1,-7.1%,,
COc1ccc2cc(-c3[nH]ncc3CN3CCN(c4cccc(C)n4)CC3)ccc2c1,,20 µM (active),
O=C1CCN(S(=O)(=O)c2cccc(F)c2)CCCC(C(=O)NCc2ccccc2)CCN1 (configuration not stated),,,inactive
COc1ccc(-c2nc(C3CC3)nc3c2CCN([S+](=O)([O-])c2ccccc2)CC3)cc1,-25.8%,,
CCn1cc(CN2CCOc3ccc(C(=O)NCc4ccccc4F)cc3C2)cn1,-22%,,
Cc1ccc([S+](=O)([O-])N2CCN(C(=O)c3nc4cccnc4n(C4CCCC4)c3=O)CC2)cc1,,39.8 µM (active),
O=C(NC1CCN(Cc2ccc(F)c(F)c2)CC1)c1ccc2nccn2c1,,44.7 µM (active),
Cc1ccc(Cl)cc1NC(=O)CN1C(=O)NC(c2ccc(Cl)cc2)C2=C1COC2=O (configuration not stated),,12.6 µM (active),
COc1cccc(CN2CCN(C(=O)c3cnc4ccccn4c3=O)CC2=O)c1,-6.66%,,
Cn1cc(CN2CCOC[C@H](Oc3ccc(S(C)(=O)=O)cc3)C2)c2ccccc21,,50.1 µM (active),
Cc1cccc(CNC(=O)C2Cn3cccc3C(=O)N2CC(C)C)c1 (configuration not stated),-18.7%,,
O=C(c1ccccc1)N1CCOc2ccc(CN3CCc4ccccc4C3)cc2C1,,44.7 µM (active),
CC(C)(Oc1nn(Cc2cccc(Cl)c2)c2ccccc12)C(=O)Nc1cccnc1,,35.5 µM (active),
Cc1nsc(NC(=O)N2CCC(CO)CC2)n1,-4.07%,,
CN1Cc2ccc(CN(C)C(=O)C3CCN(Cc4ccco4)CC3)cc2C1,-4.77%,,
CSc1ccc(CNC(=O)c2cc3c(N4CCSCC4)nc(C)cn3n2)cc1,,,inactive
CC(C)(C)c1coc([C@@H]2COCCN2Cc2ccc(F)cc2)n1,,,inactive
